Assay outcomes from PubChem.
Most compounds without a hit are left out; they make up all but 4.1% or so of the library.
A1 inh: inhibitors of the anti-apoptotic protein A1, read as caspase activation. MEF A1-2A-BIM cells, Caspase-Glo 3/7 luminescence, 3 h; percent of clofoctol response, vehicle zero. caspase activation, % (test concentration not listed). 330,000 tested, 0.066% active. AID 2462;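 active = over half of replicate activation scores above 10%, or exactly half above 10 with the replicate mean above 10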
CSC inhib: blocks cancer stem cells; cancer stem cell-like cells viability, luminescence; inhibition, % at 7.5 µM; 300,000 tested, 1.1% active; AID 2717; in the data active = inhibition above about 75%; tested in HMLE shEcad cells
Mdm2 MdmX PPI: inhibitors of human Mdm2/MdmX interaction | O15151+Q00987 | SaOS-2 split-luciferase Mdm2/MdmX complementation, luminescence | inhibition, % at 8 µM | 330,000 tested, 3% active;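 active = inhibition of at least 50% at 8 µM in the primary screen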
Target sequence (O15151 whole entry, looked up): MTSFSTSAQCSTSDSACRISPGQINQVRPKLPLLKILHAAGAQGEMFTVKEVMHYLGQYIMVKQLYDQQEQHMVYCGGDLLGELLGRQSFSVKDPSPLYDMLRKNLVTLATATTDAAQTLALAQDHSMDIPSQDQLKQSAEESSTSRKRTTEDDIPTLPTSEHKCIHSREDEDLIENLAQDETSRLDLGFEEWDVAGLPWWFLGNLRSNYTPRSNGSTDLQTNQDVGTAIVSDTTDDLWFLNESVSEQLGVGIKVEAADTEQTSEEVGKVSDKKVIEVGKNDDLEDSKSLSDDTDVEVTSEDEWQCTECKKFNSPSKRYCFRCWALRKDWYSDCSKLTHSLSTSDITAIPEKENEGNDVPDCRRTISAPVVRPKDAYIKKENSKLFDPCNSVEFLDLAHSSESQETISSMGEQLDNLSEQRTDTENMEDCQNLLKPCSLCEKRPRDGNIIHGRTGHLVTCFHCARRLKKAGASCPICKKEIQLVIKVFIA
Target sequence (Q00987 whole entry, looked up): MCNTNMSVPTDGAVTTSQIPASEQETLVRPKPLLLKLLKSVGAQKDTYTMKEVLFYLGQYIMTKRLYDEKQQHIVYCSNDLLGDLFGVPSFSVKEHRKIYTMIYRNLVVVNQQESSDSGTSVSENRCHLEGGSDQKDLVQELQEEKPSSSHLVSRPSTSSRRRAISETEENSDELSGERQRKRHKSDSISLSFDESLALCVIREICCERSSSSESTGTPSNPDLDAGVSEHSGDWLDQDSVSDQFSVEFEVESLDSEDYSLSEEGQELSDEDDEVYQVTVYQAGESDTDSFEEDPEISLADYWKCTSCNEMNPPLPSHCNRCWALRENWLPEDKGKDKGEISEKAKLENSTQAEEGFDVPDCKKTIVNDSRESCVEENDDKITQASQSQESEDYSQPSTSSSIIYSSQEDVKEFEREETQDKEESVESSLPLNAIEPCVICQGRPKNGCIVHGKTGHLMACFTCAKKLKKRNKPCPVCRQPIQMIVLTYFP
Beta apoptosis: blocks beta cell apoptosis | INS-1E cytokine-induced death, ATP luminescence, 48 h; percent of positive-control rescue, neutral wells zero | protection from apoptosis, % (concentration not given with the values) | 300,000 tested, 0.8% active | AID 435005;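 active = Every replicate reaches about 75%, or at least half do and their mean reaches it too, limit read from the data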;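 note: higher means more ATP so stronger rescue from cytokine killing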
aSyn UTR inh: MLPCN primary screen, SNCA 5' untranslated region; alpha-synuclein 5'UTR reporter, inhibitor activity; inhibition, % (tested at 7.5 µM); 300,000 tested, 0.82% active; in the data active = inhibition above about 60%;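 note: H4 neuroglioblastoma cells stably carrying SNCA 5'UTR luciferase fusion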
Mdm2-MdmX conf: human Mdm2/MdmX binding inhibition, confirmed | 10,000 tested, 55% active | shares compounds with Mdm2 MdmX PPI | inhibition, % at 8 µM | luminescent assay | AID 489028; in the data active = inhibition above about 40%
Full FLuc ctr: full-length luciferase inhibition in Mdm2/MdmX counter-screen; 6,200 tested, 77% active; SaOS-2 full-length luciferase counterscreen, luminescence; inhibition, % at 8 µM; shares compounds with Mdm2 MdmX PPI;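 active = mean inhibition at 8 µM reaching about 37%, which flags the compound as non-specific, limit read from the data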;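 note: p53-null SaOS-2 cells with luciferase driven by a doxycycline-inducible promoter; compound on cells about two nights before reading with doxycycline added after day one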
Each line names hits and unclear results; the compound was inactive in the other large screens (follow-up assays come after a bar, where shown).

CN(C)Cc1c(C(C)(C)O)[nH]c2ccc(C(F)(F)F)cc12	none (no result: aSyn UTR inh)
CC(Oc1ccc(F)cc1)C(=O)Nc1ccccc1N1CCCCC1 (centres undefined)	none
c1ccc2c(c1)cnc1ccccc12	none
O=C(Cn1cnnn1)NC1CCCN(Cc2ccccc2F)C1 (centres undefined)	none
CCOC(=O)c1sc(NC(=O)CN(CC(C)C)CC(C)C)c(C(=O)OCC)c1C	Mdm2 MdmX PPI 61 | Mdm2-MdmX conf inactive
CCc1c(-c2ccccc2)nc2sc3c(c2c1N)CCCC3	Mdm2 MdmX PPI 72 | Mdm2-MdmX conf inactive
O=C(COc1ccccc1Cl)Nc1ccc2[nH]c(=O)[nH]c2c1	none (no result: A1 inh, CSC inhib, Beta apoptosis, aSyn UTR inh)
Cc1cccc(SC2CCN(C(=O)C3CCC(=O)N(C4CC4)C3)CC2)c1 (centres undefined)	none
CCN1C(=O)[C@@H]2Cc3c([nH]c4ccccc34)C(c3ccc(OC)cc3)N2C1=S (some centres undefined)	Mdm2 MdmX PPI 73.1 | Mdm2-MdmX conf 58.0 | Full FLuc ctr 57.5
Cc1ccc2cccc(OCC(=O)Nc3cccc(S(=O)(=O)N4CCCC4)c3)c2n1	none (no result: aSyn UTR inh)
Cc1ccc(-c2csc(NC(=O)c3cc([N+](=O)[O-])ccc3N3CCOCC3)n2)cc1	none
Cc1ccc2[nH]c(O)c(N=Nc3nc4ccccc4s3)c2c1	Mdm2 MdmX PPI 68 | Mdm2-MdmX conf 55 | Full FLuc ctr 47
O=C(O)c1cc2c(ccc3ccccc32)oc1=O	none (no result: Beta apoptosis)
O=c1oc2cc(OCc3c(F)cccc3Cl)ccc2cc1-c1ccccn1	none
COc1ccc(OC)c(CN2CCN(C(=O)CN3C(=O)NC4(CCCC4)C3=O)CC2)c1	none
O=[N+]([O-])c1ccc(Cl)cc1NCC1CCCO1 (centres undefined)	none
C=CCSC(=C(C#N)C#N)c1cc2c([nH]1)CCCC2	CSC inhib 101, Mdm2 MdmX PPI 81 | Mdm2-MdmX conf inactive
Cc1ccc2c(c1)c1c3n2CCN=C3CCC1	none (no result: CSC inhib)
CC(NC(=O)C1=CC=CN2CCS(=O)(=O)N=C12)c1ccc(Cl)cc1Cl (centres undefined)	none (no result: A1 inh, CSC inhib, Beta apoptosis, aSyn UTR inh)
COc1cc(/C=C2\SC(N)=NC2=O)cc(OC)c1	Mdm2 MdmX PPI 51 | Mdm2-MdmX conf inactive
C=CCn1c(SCc2c(C)noc2C)nc2ccccc2c1=O	CSC inhib inconclusive, Mdm2 MdmX PPI 58, aSyn UTR inh 80 | Mdm2-MdmX conf 60 | Full FLuc ctr 66
COc1cccc(Cn2nnc(C(=O)NCCc3ccc(Cl)cc3)c2N)c1	none
CCCCCCSc1ccc([C@H]2N[C@@](CC(C)C)(C(=O)OC)[C@H]3C(=O)N(CC)C(=O)[C@@H]23)cc1	none
CC1CC(C)CN(c2ncc3c(n2)CC(c2ccc(Cl)cc2)CC3=O)C1 (centres undefined)	none
CC1(C)Cc2ccccc2C(c2cc3ccccc3oc2=O)=N1	A1 inh inconclusive, Mdm2 MdmX PPI 62.3 | Mdm2-MdmX conf inactive
COc1ccc(C(NC(C)=O)c2cc(Cl)c3cccnc3c2O)cc1OC (centres undefined)	Mdm2 MdmX PPI 68, Beta apoptosis 95 | Mdm2-MdmX conf 76 | Full FLuc ctr 40
COc1ccc(C(=O)/C=C/c2cn(CC(O)CN3CCN(C)CC3)c3ccccc23)cc1OC (centres undefined)	Mdm2 MdmX PPI 50 | Mdm2-MdmX conf inactive
O=C(Cc1ccccc1)Nc1ccc2c(c1)OC1(CCCC1)O2	none (no result: aSyn UTR inh)
Cc1ccc(NC(=O)Nc2ccc3c(c2)OCO3)nc1	none
CCOc1cc([N+](=O)[O-])cc(/C=N/NC(=O)c2c(-c3ccccc3)noc2C)c1O	Mdm2 MdmX PPI 57 | Mdm2-MdmX conf inactive
Cc1c(C(=O)N/N=C/c2ccccc2)[nH]c2ccc(Cl)cc12	Mdm2 MdmX PPI 57.5 | Mdm2-MdmX conf 51.2 | Full FLuc ctr 59.3
O=C(NCC(NS(=O)(=O)OCC(Cl)(Cl)Cl)c1ccccc1)C(F)(F)F (centres undefined)	none
Cc1cnc(NC(=O)c2sc3ccccc3c2Cl)s1	aSyn UTR inh inconclusive
Cc1cc(C)c2sc(N(CCCN(C)C)C(=O)c3ccc(S(=O)(=O)N4CCCc5ccccc54)cc3)nc2c1	CSC inhib 101, Mdm2 MdmX PPI 99 (no result: Beta apoptosis) | Mdm2-MdmX conf 57 | Full FLuc ctr 73
COc1ccc(C[C@H]2CN3C(=NC[C@@H]3C(C)C)N2C[C@H](C)NC(=O)c2ccc(C)c(Br)c2)cc1	Mdm2 MdmX PPI 52 | Mdm2-MdmX conf inactive
CCOC(=O)N1CCN(C(=O)CSCC(=O)Nc2nc(-c3ccc(OC)cc3)cs2)CC1	none
C[C@@H]1CC[C@]2(C(=O)O)CC[C@]3(C)C(=CCC4[C@@]5(C)CC[C@H](O)[C@@](C)(C(=O)O)C5CC[C@]43C)C2[C@]1(C)O (some centres undefined)	none (no result: aSyn UTR inh)
CCOc1cc(/C=C2/NC(=O)N(CC(=O)Nc3cccc(C)c3)C2=O)ccc1OC	Mdm2 MdmX PPI 70.2 | Mdm2-MdmX conf 65.2 | Full FLuc ctr inactive
CCC(/C=C1\Sc2ccc(OC)cc2N1CC)=C\c1sc2ccc(OC)cc2[n+]1CCCS(=O)(=O)[O-]	Mdm2 MdmX PPI 53.9, Beta apoptosis 102.6 | Mdm2-MdmX conf inactive
Cc1ccccc1Oc1nc2c(c(=O)n(C)c(=O)n2C)n1C	none
COc1ccc(-n2nc(C(=O)Nc3nc4ccc(OC)cc4s3)c3ccccc3c2=O)c(OC)c1	Mdm2 MdmX PPI 77 | Mdm2-MdmX conf inactive
CCCOCCOC(=O)c1[nH]c2c(c1C)C(=O)CC(c1cc(OC)ccc1OC)C2 (centres undefined)	Mdm2 MdmX PPI 59 | Mdm2-MdmX conf 52 | Full FLuc ctr 83
O=C(NCc1nc(-c2ccc(C(F)(F)F)cc2)no1)Nc1cc(Cl)cc(Cl)c1	CSC inhib 134, Mdm2 MdmX PPI 93, Beta apoptosis 110 | Mdm2-MdmX conf 81 | Full FLuc ctr 45
Cc1cccc(OCC(=O)Nc2ccc(NC(=O)c3ccco3)cc2)c1	none (no result: A1 inh, CSC inhib, Beta apoptosis)
Clc1ccc(-c2ccc(/C=N/Nc3nncc(-c4ccccc4)n3)o2)cc1	Mdm2 MdmX PPI 50 | Mdm2-MdmX conf inactive
COc1ccc(/C=N/N2C(=O)CSC2=S)cc1	none
Cn1c(N)c(C(=O)COC(=O)c2cc(S(=O)(=O)N3CCOCC3)ccc2F)c(=O)n(C)c1=O	Mdm2 MdmX PPI 82 (no result: aSyn UTR inh) | Mdm2-MdmX conf inactive
CSCCC(=O)N1CCC(n2nccc2NC(=O)CCCc2ccccc2)CC1	none
COc1ccc(OC)c(C2CC(=O)c3c([nH]c(C(=O)OC(C)C)c3C)C2)c1 (centres undefined)	Mdm2 MdmX PPI 52 | Mdm2-MdmX conf 44 | Full FLuc ctr 83
Cn1c(=O)c(C#N)c(-c2ccc(F)cc2)c2cc(C(=O)c3cc(Cl)cc(Cl)c3O)cnc21	CSC inhib 124.0, Mdm2 MdmX PPI 82.8 | Mdm2-MdmX conf 87.0 | Full FLuc ctr inactive
O=C(Oc1ccnc2cc(Cl)ccc12)N1CCCCCC1	Mdm2 MdmX PPI 67 | Mdm2-MdmX conf inactive | Full FLuc ctr inactive
